Laboratory results published in PubChem BioAssay (EPA / NIEHS).
Inconclusive results are not listed. Calls of active or inactive are those of the source. The calls were made as follows: active = hit-call score of the fitted dose curve at least 0.9, where 1 is the maximum; inconclusive = response in the unintended direction; inactive = score below 0.9.

The molecules below were run on Broad substrate specificity ATP-binding cassette transporter ABCG2 (Homo sapiens) (UniProt Q9UNQ0) (assay: CLD_ABCG2_48hr: CellzDirect (CLD) Gene Expression Assay for ABC Transporter (ABCG2) at 48 hours (AID 2283704);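 as to AC50: potency for induction of ABCG2 mRNA above the DMSO baseline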).
Chain of Broad substrate specificity ATP-binding cassette transporter ABCG2 (Homo sapiens) (Q9UNQ0 whole entry, looked up): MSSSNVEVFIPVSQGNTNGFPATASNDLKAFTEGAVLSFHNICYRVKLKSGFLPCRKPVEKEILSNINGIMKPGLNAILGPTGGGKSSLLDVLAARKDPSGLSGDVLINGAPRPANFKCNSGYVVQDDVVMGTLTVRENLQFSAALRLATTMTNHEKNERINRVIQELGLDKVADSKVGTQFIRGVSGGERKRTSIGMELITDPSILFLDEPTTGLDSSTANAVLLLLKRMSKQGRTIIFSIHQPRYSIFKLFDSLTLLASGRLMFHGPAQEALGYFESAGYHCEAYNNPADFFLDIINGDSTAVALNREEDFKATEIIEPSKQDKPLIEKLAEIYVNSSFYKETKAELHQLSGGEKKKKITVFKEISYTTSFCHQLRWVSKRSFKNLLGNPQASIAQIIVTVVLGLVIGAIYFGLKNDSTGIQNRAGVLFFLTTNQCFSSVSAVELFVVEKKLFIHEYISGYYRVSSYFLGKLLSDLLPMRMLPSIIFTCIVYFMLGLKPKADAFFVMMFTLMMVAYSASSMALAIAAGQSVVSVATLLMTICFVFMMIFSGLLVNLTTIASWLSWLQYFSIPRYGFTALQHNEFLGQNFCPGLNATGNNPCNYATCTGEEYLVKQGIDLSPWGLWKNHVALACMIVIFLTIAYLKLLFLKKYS
Experimental: CLD_48hr is a cell-based, multiplexed-readout assay that uses hepatocyte, a human liver primary cell, with measurements taken at 48 hours after chemical dosing in a 96-well plate.CLD_ABCG2_48hr is one of 16 assay component(s) measured or calculated from the CLD_48hr assay. It is designed to make measurements of mRNA induction, a form of inducible reporter, as detected with chemiluminescence signals by Quantitative Nuclease Protection Assay (qNPA) technology.Data from the assay component CLD_ABCG2_48hr was analyzed at the endpoint, CLD_ABCG2_48hr, in the positive analysis fitting direction relative to DMSO as the negative control and baseline of activity. Using a type of inducible reporter, gain-of-signal activity can be used to understand changes in the reporter gene as they relate to the gene ABCG2. Furthermore, this assay endpoint can be referred to as a primary readout. To generalize the intended target to other relatable targets, this assay endpoint is annotated to the transporter intended target family, where subfamily is ABC transporter.
Human hepatocyte cultures were treated daily for two consecutive days with fresh dosing solutions containing appropriate concentrations of the 320 ToxCast chemicals (chemical identities were blinded to CellzDirect and other ToxCast collaborators), vehicle control (0.2% DMSO), and positive control inducers as summarized in Table 1. Due to the large number of treatment groups and chemicals examined, the ToxCast chemicals were divided into two groups (spanning two independent cultures of hepatocytes from separate donor preparations (Hu778: ToxCast plates 1 and 2; Hu776: ToxCast plates 3 and 4). Each preparation of human hepatocyte cultures was treated with respective vehicle control, medium only control, set of six positive controls/reference chemicals for the five hepatic receptor pathways, and a subset of eight of the ToxCast chemicals (indoxacarb, pyrithiobac-sodium, norflurazon, cyhalofop-butyl, methomyl, thiram, acetochlor, and propiconazole). These replicate data, coupled with internal replicates designed within the blinded ToxCast chemical library, provided additional data to evaluate interindividual differences between hepatocyte preparations and their potential impact on chemical profiles.Cell morphology and integrity were evaluated using phase-contrast microscopy as an indicator of hepatocyte cell health (Tyson & Green, 1987). Cultures for each treatment group (i.e., media, vehicle [0.2% DMSO], positive control inducers [multiple concentrations], and the ToxCast chemicals [multiple concentrations]) were observed and cell morphology was assessed relative to vehicle control cultures at each harvest time point (0, 6, 24, or 48 h). […] Images were evaluated at the conclusion of the study to assess changes in cell integrity and account for the effects of chemical exposure on uncharacteristic changes in concentration-dependent gene expression profiles. The results from these determinations of apparent cytotoxicity were annotated (yes/no) alongside the corresponding qNPA data for reference.At the conclusion of each treatment period, hepatocyte cultures (96-well) were washed with 1 volume of HBSS, lysed by addition of 25 ul ArrayPlate lysis buffer (HTG, Tucson, AZ), and 70 ul/well of Denaturation Oil, denatured by incubation at 95C for 10 min, and frozen at approximately -70C until analysis by nuclease protection assay (qNPA) (Roberts et al., 2007). For qNPA analysis, cell lysates were thawed at 50C for approximately 30 min, qNPA probes were added, and samples were incubated at 95C for 10 min to begin the detection process by denaturing the target RNA, dissociating the duplexes and secondary structure hybridization. At the conclusion of the hybridization period, S1 nuclease reagent was added to each sample to digest all nonprotected nucleotides at 50C for 60-90 min. […]
In the case of CS(=O)(=O)c1ccc(C(=O)C2C(=O)CCCC2=O)c([N+](=O)[O-])c1, the outcome is reported as “inactive”.
In the case of Nc1cnn(-c2ccccc2)c(=O)c1Cl, the outcome is reported as “inactive”.
With CCCCC(O)(Cn1cncn1)c1ccc(Cl)cc1Cl (stereo not given) the outcome was “inactive”.
CS(=O)(=O)c1cc(C(F)(F)F)ccc1C(=O)c1cnoc1C1CC1 was tested, and the outcome was “inactive”.
For COc1cc(Cl)c(OC)cc1Cl, the outcome was “inactive”.
For Cc1c(COC(=O)[C@@H]2[C@H](/C=C(\Cl)C(F)(F)F)C2(C)C)cccc1-c1ccccc1, the outcome was “inactive”.
COCC(C)N(C(=O)CCl)c1c(C)csc1C (stereo not given) was tested, and the outcome was “inactive”.
For C=C(C)CN(CC)c1c([N+](=O)[O-])cc(C(F)(F)F)cc1[N+](=O)[O-], the outcome was “inactive”.
For COC(=O)NC(=S)Nc1ccccc1NC(=S)NC(=O)OC, the outcome was “inactive”.
In the case of Cn1c(-c2ccccc2)cc(-c2ccccc2)[n+]1C, the outcome is reported as “inactive”.
With CCSC(=O)N1CCCCCC1 the outcome was “inactive”.
For CC(C)Oc1cccc(NC(=O)c2ccccc2C(F)(F)F)c1, the AC50 was 0.000858 µM (active).
With CC1(C)CCC(=Cc2ccc(Cl)cc2)C1(O)Cn1cncn1 (stereo not given) the outcome was “inactive”.
CCOc1cc(C(C)(C)C)ccc1C1COC(c2c(F)cccc2F)=N1 (stereo not given) was tested, and the outcome was “inactive”.
O=c1n(Cl)c(=O)n(Cl)c(=O)n1Cl was tested, and the outcome was “inactive”.
CSC(=O)c1c(C(F)F)nc(C(F)(F)F)c(C(=O)SC)c1CC(C)C was tested, and the outcome was “inactive”.
CCCCC(C#N)(Cn1cncn1)c1ccc(Cl)cc1 (stereo not given) was tested, and the outcome was “inactive”.
With CC(C)(C)C(=O)C(Oc1ccc(Cl)cc1)n1cncn1 (stereo not given) the outcome was “inactive”.
With CC(C)=CC1C(C(=O)OCc2coc(Cc3ccccc3)c2)C1(C)C (stereo not given) the outcome was “inactive”.
With N#Cc1c(Cl)cccc1Cl the outcome was “inactive”.
For N#CN=C1SCCN1Cc1ccc(Cl)nc1, the outcome was “inactive”.
With Clc1cccc(C(Cl)(Cl)Cl)n1 the outcome was “inactive”.
For COP(=S)(OC)SCn1nnc2ccccc2c1=O, the outcome was “inactive”.
For COc1cc(OC)nc(NC(=O)NS(=O)(=O)c2ncccc2OCC(F)(F)F)n1, the outcome was “inactive”.
In the case of COc1ccc(-c2ccccc2)cc1NNC(=O)OC(C)C, the outcome is reported as “inactive”.
With Nc1c(Cl)c(F)nc(OCC(=O)O)c1Cl the outcome was “inactive”.
For Clc1nc(Cl)nc(Nc2ccccc2Cl)n1, the outcome was “inactive”.
COP(=O)(OC)O/C(C)=C/C(=O)N(C)C was tested, and the outcome was “inactive”.
CCNC(=O)NC(=O)C(C#N)=NOC was tested, and the outcome was “inactive”.
For CC1(C)C(C(=O)OC(C#N)c2cccc(Oc3ccccc3)c2)C1(C)C (stereo not given), the outcome was “inactive”.
In the case of CNC(=O)N(C)c1nnc(C(C)(C)C)s1, the outcome is reported as “inactive”.
For C=CCOC(=O)C(C)(C)OC(=O)c1cc(-n2c(=O)cc(C(F)(F)F)n(C)c2=O)ccc1Cl, the outcome was “inactive”.
With CO/N=C(/C1=NOCCO1)c1ccccc1Oc1ncnc(Oc2ccccc2Cl)c1F the outcome was “inactive”.
O=C1C2CC=CCC2C(=O)N1SC(Cl)(Cl)Cl (stereo not given) was tested, and the outcome was “inactive”.
In the case of CN=C=S, the outcome is reported as “inactive”.
COC(=O)c1c(C(F)F)nc(C(F)(F)F)c(C2=NCCS2)c1CC(C)C was tested, and the outcome was “inactive”.
With CCCN(CC)CC1COC2(CCC(C(C)(C)C)CC2)O1 (stereo not given) the outcome was “inactive”.
OC(c1ccc(Cl)cc1)(c1ccc(Cl)cc1)C(Cl)(Cl)Cl was tested, and the outcome was “inactive”.
Cc1ccc(N=CN(C)C=Nc2ccc(C)cc2C)c(C)c1 was tested, and the AC50 was 17.4 µM (active).
For CC(C)N1C(=O)N(c2ccccc2)CSC1=NC(C)(C)C, the outcome was “inactive”.
